The full list was thinned out, with hits kept by preference.
Tb PYK inh: qHTS of Trypanosoma Brucei Inhibitors. pyruvate kinase (Trypanosoma brucei), Q57TT1. TbPYK enzyme, Kinase-Glo Plus ATP luminescence, 45 min. Potency, µM (doses to about 76.8 µM), for the others: at the highest dose activity, negative = inhibition, actives largely listed as inhibitors. 410,000 compounds, 0.12% hits; also: potency is read from the fitted curve at half-maximal effect; % is scaled to controls: 0 for no effect and ±100 for the full control effect; nearly all actives have a fitted effect of over 50% in size
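Luminescent Kinase-Glo Plus end-point after 45 min room-temperature reaction of T. brucei pyruvate kinase started with 130 uM ADP (final). Buffer TEA 50 mM pH 7.2 with KCl, MgCl2, BSA, Tween-20; titration-based qHTS with fitted concentration-effect curves.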
SARS PLpro yeast: qHTS of Yeast-based Assay for SARS-CoV PLP; S. cerevisiae expressing SARS-CoV PLpro, growth rescue; Potency, µM (top dose mostly 32.9 µM), without a hit: top-dose activity, positive = growth rescue, actives largely listed as activators; 330,000 compounds, 0.19% hits; AID 485353, 2010; calls by dose curve; also: potency is read from the fitted curve at half-maximal effect; 0% is about no effect; nearly all actives have a fitted effect of over 55% in size
LmPK inh: qHTS Assay for Inhibitors of Leishmania Mexicana Pyruvate Kinase (LmPK) | Q27686 | purified LmPK, Kinase-Glo ATP luminescence, 1 h | Potency, µM (titrated, usually from 57.5 µM), for inactives: at the top dose activity change, negative = inhibition, hits mostly inhibitors | 290,000 compounds, 0.37% hits | AID 1721, 2009; also: potency is read from the fitted curve at half-maximal effect; % is scaled to controls: 0 for no effect and ±100 for the full control effect
Target sequence (Q27686 whole entry, looked up): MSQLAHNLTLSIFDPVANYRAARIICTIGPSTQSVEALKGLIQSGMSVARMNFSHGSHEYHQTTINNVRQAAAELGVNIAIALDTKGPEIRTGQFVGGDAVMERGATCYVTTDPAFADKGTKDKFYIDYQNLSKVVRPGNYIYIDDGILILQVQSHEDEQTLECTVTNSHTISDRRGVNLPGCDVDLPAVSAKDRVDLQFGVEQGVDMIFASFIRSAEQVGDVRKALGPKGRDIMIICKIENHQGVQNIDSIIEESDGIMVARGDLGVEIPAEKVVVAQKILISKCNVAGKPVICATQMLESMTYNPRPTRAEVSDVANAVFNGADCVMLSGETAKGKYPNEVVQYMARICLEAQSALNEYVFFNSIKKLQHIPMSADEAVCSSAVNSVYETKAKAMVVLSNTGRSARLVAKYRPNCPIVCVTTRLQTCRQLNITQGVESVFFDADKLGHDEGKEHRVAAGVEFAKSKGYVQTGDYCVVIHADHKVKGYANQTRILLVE
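Pyruvate kinase activity monitored as ATP production (luciferase luminescence). Conditions: 0.1 nM enzyme, 0.5 mM PEP, 0.1 mM ADP, 1 h, RT; normalized against uninhibited and no-enzyme wells.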
Shiga toxin inh: A qHTS for Small Molecule Inhibitors of Shiga Toxin; Vero cells, Shiga toxin protein synthesis inhibition reporter; inhibition, % at 38.7 µM; 290,000 compounds, 9.2% hits; AID 2315, 2010; in the data active = inhibition mostly above about 28%, no sharp cut-off; inactive = mostly below about 43%; also: 0% is about no effect
Cycloheximide cs: Cycloheximide Counterscreen for Small Molecule Inhibitors of Shiga Toxin | cell reporter, cycloheximide protein synthesis inhibition counterscreen | max response, % | 300,000 compounds, 12% hits | AID 2314, 2010; in the data active = max response mostly above about 13%, no sharp cut-off; inactive = mostly below about 14%; also: read at 38.3 µM for the half of the compounds with a filed dose; 0% is about no effect
NS1 function inh: qHTS Assay for Inhibitors of Influenza NS1 Protein Function; Potency, µM (doses to about 46.1 µM), for the others: at the highest dose activity, positive = more growth; 270,000 compounds, 0.4% hits; AID 2326, 2010; calls by dose curve; also: potency is read from the fitted curve at half-maximal effect; actives are rising curves; nearly all actives have a fitted effect of over 50% in size
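S. cerevisiae expressing influenza A NS1, grown in glucose, washed, then diluted 1:100 into pH 6.0 -URA galactose medium with 23 nl compound. Growth recovery read as OD600; NS1-free strain serves as control.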
* = called active by the depositor. Unless noted, calls follow the shape of the dose curve; as a rule, active = well fitted curve in the direction sought with a large enough effect; inconclusive = small, poorly fitted or top-dose-only effect, or another doubt; inactive = no such curve, though single readings can be large; an effect the other way counts as inactive or inconclusive.

CSc1nnc(NC(=O)c2ccc3c(c2)OCO3)s1 was read as Tb PYK inh -13%, SARS PLpro yeast -4%, LmPK inh -9%, Shiga toxin inh 69*, Cycloheximide cs 48* and NS1 function inh -4%.
Screening C1=C(CCNc2nnnn2-c2ccccc2)CCCC1 returned Tb PYK inh -9%, SARS PLpro yeast -1%, LmPK inh 1%, Shiga toxin inh 5, Cycloheximide cs 19 and NS1 function inh -6%.
COc1ccc(NC(=O)c2ccc(NC(=O)c3ccncc3)cc2)cc1 was read as Tb PYK inh 5%, SARS PLpro yeast -1%, LmPK inh 2%, Shiga toxin inh -11, Cycloheximide cs -1 and NS1 function inh 2%.
O=C(Nc1ccncc1)c1ccccc1F was read as Tb PYK inh -2%, SARS PLpro yeast -3%, LmPK inh -9%, Shiga toxin inh -8, Cycloheximide cs 24 and NS1 function inh -11%.
CC(=O)CSc1ncnc2c1cnn2-c1ccccc1 was read as Tb PYK inh -13%, SARS PLpro yeast -1%, LmPK inh 23%, Shiga toxin inh 91* and Cycloheximide cs 36*.
For O=C(NCc1cccs1)Nc1ccc(Cl)cc1 the results were Tb PYK inh -11%, SARS PLpro yeast 3%, LmPK inh 5%, Shiga toxin inh 61*, Cycloheximide cs 45* and NS1 function inh -5%.
Screening CCN(CC)C(=O)CN1CCC(c2nc3cc(C)c(C)cc3[nH]2)CC1 returned Tb PYK inh -1%, SARS PLpro yeast 7%, LmPK inh 2%, Shiga toxin inh 20, Cycloheximide cs 4 and NS1 function inh -4%.
`CCn1c(NCc2cccs2)nc2ccccc21` gave Tb PYK inh -5%, SARS PLpro yeast -2%, LmPK inh 0%, Shiga toxin inh 26, Cycloheximide cs 10 and NS1 function inh -7%.
`COc1ccc(Nc2nc(N)nc(CSc3nccc(C)n3)n2)cc1` gave Tb PYK inh -1%, SARS PLpro yeast 1%, LmPK inh 0%, Shiga toxin inh 76*, Cycloheximide cs 16* and NS1 function inh -1%.
Screening COc1ccc(NCc2nc3ccccc3n2CCOc2ccccc2C)cc1 returned Tb PYK inh 2%.
Screening CC(=O)N1CCCc2cc(S(=O)(=O)NCc3ccc(N(C)C)cc3)ccc21 returned Tb PYK inh 0%.
`COc1ccc(C(C(=O)NC2CCCC2)N(Cc2ccccc2)C(=O)c2nsc(Cl)c2Cl)cc1` (stereo not drawn) gave Tb PYK inh -3%, SARS PLpro yeast -11%, LmPK inh 4%, Shiga toxin inh 23, Cycloheximide cs 0 and NS1 function inh 1%.
Screening Cc1ccc(NC(=O)COC(=O)C2(CC(=O)NC(C)C)CCCC2)cc1C returned Tb PYK inh -4% and SARS PLpro yeast -3%.
CCc1ccccc1NC(=O)c1cc(-c2cccs2)on1 was read as Tb PYK inh -6%, SARS PLpro yeast -2%, LmPK inh 0%, Shiga toxin inh 38, Cycloheximide cs 17* and NS1 function inh -26%.
For COc1cc(-n2c(C)nc3cccnc32)c(Cl)cc1C(=O)O the results were Tb PYK inh 2%, SARS PLpro yeast 2%, LmPK inh -1%, Shiga toxin inh 44, Cycloheximide cs 20* and NS1 function inh -1%.
For O=C(c1ccccc1)n1nc(-c2ccccc2)nc1NCc1ccc(F)cc1 the results were Tb PYK inh 8%.
For C/C(N)=C(/C#N)C(=O)COC(=O)c1ccc(OCC2CCCO2)cc1 (stereo not drawn) the results were Tb PYK inh 5%, SARS PLpro yeast 1%, LmPK inh 3%, Shiga toxin inh 50*, Cycloheximide cs 22* and NS1 function inh -15%.
For CCSc1nnc(NC(=O)C2CCCCC2C(=O)O)s1 (stereo not drawn) the results were Tb PYK inh -6%, SARS PLpro yeast 10%, LmPK inh 0%, Shiga toxin inh 12, Cycloheximide cs 3 and NS1 function inh 0%.
For O=C1/C(=C/N(C(=O)c2ccco2)c2ccc(Cl)cc2)Sc2ccccc21 the results were Tb PYK inh -17%, SARS PLpro yeast -12%, LmPK inh inconclusive, Shiga toxin inh 91*, Cycloheximide cs 39* and NS1 function inh -19%.
For CC(C)Cn1c(-c2csc3c2CCCC3)n[nH]c1=S the results were Tb PYK inh inconclusive, SARS PLpro yeast -3%, LmPK inh 10µM*, Shiga toxin inh 13, Cycloheximide cs 8 and NS1 function inh -66%.
For CCn1c(-c2ccccn2)nc2cc(S(=O)(=O)N(C)C)ccc21 the results were Tb PYK inh -5%, SARS PLpro yeast 4%, LmPK inh -2%, Shiga toxin inh 40, Cycloheximide cs 17* and NS1 function inh -18%.
`O=C1c2ccccc2NC(c2ccc(O)cc2)N1c1ccccc1` (stereo not drawn) gave Tb PYK inh -1%, SARS PLpro yeast -2%, LmPK inh -1%, Shiga toxin inh 58*, Cycloheximide cs 36* and NS1 function inh 0%.
`CC1=C(C(=O)N2CCN(c3cccc(Cl)c3)CC2)C2(CCCCC2)OC1=O` gave Tb PYK inh -4%.
`Cc1sc(N/N=C/c2cccnc2)nc1-c1ccc(Cl)cc1` gave Tb PYK inh -2%, SARS PLpro yeast -9%, LmPK inh 2%, Shiga toxin inh 17, Cycloheximide cs 15* and NS1 function inh 13%.
`CCCn1nnc(NC(=O)c2ccccc2Cl)n1` gave Tb PYK inh -5%, SARS PLpro yeast -2%, LmPK inh -1%, Shiga toxin inh 46, Cycloheximide cs 27* and NS1 function inh -1%.
`Cc1cccc(-n2ncc3c(Nc4c(C)cc(C)cc4C)ncnc32)c1` gave Tb PYK inh 0%.
For c1ccc(OCCOc2ncnc3ccccc23)cc1 the results were Tb PYK inh -5%, SARS PLpro yeast 0%, LmPK inh -7%, Shiga toxin inh 93*, Cycloheximide cs 37* and NS1 function inh -14%.
Cn1c(C(C#N)C(=O)Cc2cccc3ccccc23)nc2ccccc21 (stereo not drawn) was read as Tb PYK inh 3%, SARS PLpro yeast -2%, LmPK inh 6%, Shiga toxin inh -4, Cycloheximide cs 7 and NS1 function inh 5%.
